Test results as given in PubChem BioAssay (Tox21).
Several values for one entry are separate records, joined by “and”; a condition that tells them apart may be missing. Equal values may be shown once. Records with an inconclusive call do not appear. Where a call stands in place of a potency, no number is given. A structure can be active in one record and inactive in another. Activity calls are given as the source filed them. Calls follow the shape of the dose curve; as a rule, active = well fitted cell-killing curve with a large enough effect in the repeat runs; inconclusive = weak or mixed curves; inactive = no such curve, though single readings can be large or run the other way.

Experiment: qHTS assay to identify small molecule agonists of the peroxisome proliferator-activated receptor delta (PPARd) signaling pathway - cell viability counter screen (AID 743211); also: nearly all actives have a fitted effect of over 55% in size
Settings: PPARd-bla HEK293H viability, CellTiter-Glo luminescence, 17 h; series mostly up to 62.6 µM
From the text: U.S. Tox21 Program National Center for Advancing Translational Sciences [NCATS] NIH Chemical Genomics Center [NCGC] U.S. Environmental Protection Agency [EPA] National Institutes of Environmental Health Sciences [NIEHS] National Toxicology Program [NTP] U.S. Food and Drug Administration [FDA] Tox21 Assay Overview: The peroxisome proliferator-activated receptors (PPARs) are lipid-activated transcription factors of the nuclear receptor superfamily with three distinct subtypes namely PPAR alpha, PPAR delta (PPARd) and PPAR gamma. All these subtypes heterodimerizes with Retinoid X receptor (RXR) and have different physiological functions. […] To identify the compounds that activate PPAR-delta signaling, GeneBLAzer PPAR delta UAS-bla HEK293H cell line (Invitrogen, Carlsbad, CA, USA) containing a beta-lactamase reporter gene under the control of an Upstream Activator Sequence (UAS) was used to screen the Tox21 compound library. The cytotoxicity of the Tox21 compound library against the PPARd-bla cell line was tested in parallel by measuring the cell viability using CellTiter-Glo assay (Promega, Madison, WI) in the same wells.
Tox21 Assay Protocol Summary: PPARd-bla cells were dispensed at 3000 cells/6uL/well in 1536-well black wall/clear bottom plates using a Multidrop Combi (Thermo Fisher Scientific, Waltham, MA) dispenser. After the assay plates were incubated at 37 C and 5% CO2 for 5 h, 23 nL of compounds dissolved in DMSO, positive controls or DMSO only was transferred to the assay plate by a Pintool station (Kalypsys, San Diego, CA). The assay plates were incubated at 37C for 17 h. After 1 uL of LiveBLAzerTM B/G FRET substrate was added using a Bioraptr Flying Reagent Dispenser (FRD) workstation (Beckman Coulter, Indianapolis, IN, USA), the plates were incubated at room temperature for 2 h, and fluorescence intensity was measured by an Envision plate reader (PerkinElmer, Shelton, CT). For cell viability readout that measures cytotoxicity, 3 ul/well of CellTiter-Glo reagent was added into the assay plates using a Bioraptr FRD. After 30 min incubation at room temperature, the luminescence intensity in the plates was measured using a ViewLux plate reader (PerkinElmer).
Potency is read from the fitted curve at half-maximal effect.

Compound	Potency
Oc1cccc(O)c1	inactive
CCN(CC)CCOC(=O)c1ccc(N)cc1	inactive
COc1cc(C=O)ccc1O	inactive
C#C[C@]1(O)CC[C@H]2[C@@H]3CCC4=CC(=O)CC[C@@H]4[C@H]3CC[C@@]21CC	inactive
CCn1cc(C(=O)O)c(=O)c2ccc(C)nc21	inactive
OCCCc1ccccc1	inactive
COc1cc(O)c(C(=O)c2ccccc2)cc1S(=O)(=O)O	inactive
CN/C(=C\[N+](=O)[O-])NCCSCc1ccc(CN(C)C)o1	inactive
Cn1cnc2c1c(=O)[nH]c(=O)n2C	inactive
O=c1c(-c2ccc(O)cc2)coc2cc(O)cc(O)c12	inactive
NC(N)=NC(N)=NCCc1ccccc1	inactive
CCCCOC(=O)CCCCCCCCC(=O)OCCCC	inactive
OC[C@@H](O)[C@@H](O)[C@H](O)[C@H](O)CO	inactive
Nc1cccc(N)c1	inactive
O=c1cc[nH]c(=O)[nH]1	inactive
COC1=CC(=O)C[C@@H](C)[C@]12Oc1c(Cl)c(OC)cc(OC)c1C2=O	inactive
CCN1CCCC1=O	inactive
CCc1cc(C(N)=S)ccn1	inactive
Cc1cccc2ccccc12	inactive
C=CC(=O)NC(C)(C)CS(=O)(=O)O	inactive

Compound	Potency
CCCCOCCOCCOC(C)=O	inactive
COc1ccccc1NC(=O)CC(C)=O	inactive
CCOC(=O)C(C)(C)Oc1ccc(Cl)cc1	inactive
CC(=O)CCC(C)C	inactive
Cc1ccc(O)c(-n2nc3ccccc3n2)c1	inactive
COC(=O)c1ccc(C=O)cc1	inactive
COC(=O)C1CCC(C(=O)OC)CC1 (stereo not given)	inactive
NC(=O)c1ccc([N+](=O)[O-])cc1Cl	inactive
Cc1cccc(Nc2cc(Cl)nc(SCC(=O)O)n2)c1C	inactive
COCC(C)N (stereo not given)	inactive
Cc1cnc(NC(=O)C2=C(O)c3ccccc3S(=O)(=O)N2C)s1	inactive
N[C@@H](Cc1c[nH]c2ccccc12)C(=O)O	inactive
C=C(C)OC(C)=O	inactive
C#C[C@]1(O)CC[C@H]2[C@@H]3CCc4cc(O)ccc4[C@H]3CC[C@@]21C	inactive
O=C1CCCCCN1	inactive
CC(=O)/C=C/C1=C(C)CCCC1(C)C	inactive
NC(=O)NO	inactive
NC(=O)N1c2ccccc2C=Cc2ccccc21	inactive
O=C(O)CN(CC(=O)O)CC(=O)O	inactive
NCCNc1cccc2ccccc12	54.9 µM (active) and 47.8 µM (active) and inactive
